Drawing on the supplement of paper PMC9262897, “Low-cost anti-mycobacterial drug discovery using engineered E. coli” (Nature Communications, 2022), this text covers growth for 39 compounds.

Structures can show the parent of a compound that is named as a salt. ± gives the standard deviation of the averaged measurements.

The test relates to E. coli TESEC Mtb Alr. Description: growth (OD600 after 10 h); higher = more growth (less inhibition). Conditions: arabinose 1000 nM; compound 0.1 mM; raw OD600 reference: median of DMSO wells 0.294, cell-free background 0.041. Here is the method: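 TESEC Mtb Alr E. coli, or the Alr+ wild-type control, in 384-well plates with Prestwick library compounds at 0.1 mM and 1% DMSO, across arabinose induction levels of 1E3 to 1E7 nM. Growth is read as OD600 after 10 h at 37 °C in triplicate biological replicates.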
The compound `CC(=O)Oc1cccc2c1C(=O)c1c(OC(C)=O)cc(C(=O)O)cc1C2=O` [Diacerein] yielded a growth of 0.136 ± 0.011.

With `COc1ccc(-c2cc(=S)ss2)cc1` [Anethole-trithione], the growth is 0.232 ± 0.008.

`O=C(O)Cc1ccccc1Nc1c(Cl)cccc1Cl` [Diclofenac sodium] came in with a growth of 0.137 ± 0.0017.

Turning to `CCN1CCC[C@H]1CNC(=O)c1c(O)c(Cl)cc(Cl)c1OC` [Raclopride], the growth worked out at 0.16 ± 0.01.

In the case of `COc1ccc(C[C@@H]2c3cc(OC)c(OC)cc3CC[N@+]2(C)CCC(=O)OCCCCCOC(=O)CC[N@@+]2(C)CCc3cc(OC)c(OC)cc3[C@H]2Cc2ccc(OC)c(OC)c2)cc1OC` [Cisatracurium besylate], the growth was 0.307 ± 0.0083.

As to `CN(C)CCOC(=O)C(c1ccccc1)C1(O)CCCC1` (centres undefined) [Cyclopentolate hydrochloride], the growth was found to be 0.29 ± 0.0093.

For the compound `CCCCOc1ccc(C(=O)CCN2CCCCC2)cc1` [Dyclonine hydrochloride], the growth came to 0.278 ± 0.0053.

With `CC[C@H]1OC(=O)[C@H](C)[C@@H](O[C@H]2C[C@@](C)(OC)[C@@H](O)[C@H](C)O2)[C@H](C)[C@@H](O[C@@H]2O[C@H](C)C[C@H](N(C)C)[C@H]2O)[C@](C)(O)C[C@@H](C)/C(=N\OCOCCOC)[C@H](C)[C@@H](O)[C@]1(C)O` [Roxithromycin], the growth came to 0.0412 ± 0.00062.

The compound `CCOC(=O)O[C@]1(C(=O)OCCl)CC[C@H]2[C@@H]3CCC4=CC(=O)C=C[C@]4(C)[C@H]3[C@@H](O)C[C@@]21C` [Loteprednol etabonate] had a growth of 0.167 ± 0.02.

The compound `c1ccc2c(CC3=NCCN3)cccc2c1` [Naphazoline hydrochloride] showed a growth of 0.26 ± 0.032.

Regarding `O=C(N/N=C/c1ccc([N+](=O)[O-])o1)c1ccc(O)cc1` [Nifuroxazide], the growth was determined as 0.217 ± 0.018.

In turn, `COCCOC(=O)C1=C(C)NC(C)=C(C(=O)OC/C=C/c2ccccc2)C1c1cccc([N+](=O)[O-])c1` (centres undefined) [Cilnidipine] had a growth of 0.333 ± 0.0093.

Regarding `CCN(CC)CCOC(=O)c1ccc(N)cc1` [Procaine hydrochloride], the growth came to 0.254 ± 0.065.

As to `COc1cccc(N(C)C(=S)Oc2ccc3c(c2)CCCC3)n1` [Liranaftate], the growth came to 0.259 ± 0.0073.

As to `CC(C)(Sc1cc(C(C)(C)C)c(O)c(C(C)(C)C)c1)Sc1cc(C(C)(C)C)c(O)c(C(C)(C)C)c1` [Probucol], the growth was found to be 0.298 ± 0.014.

For the compound `C[C@@H]1[C@H](O)[C@@H](C)/C=C/C=C/C=C/C=C/C=C/C=C/C=C/[C@H](O[C@@H]2O[C@H](C)[C@@H](O)[C@H](N)[C@@H]2O)C[C@@H]2O[C@](O)(C[C@@H](O)C[C@@H](O)[C@H](O)CC[C@@H](O)C[C@@H](O)CC(=O)O[C@H]1C)C[C@H](O)[C@H]2C(=O)O` [Amphotericin B], the growth was 0.33 ± 0.0067.

For `C[C@@H](O)[C@H]1C(=O)N2C(C(=O)O)=C(S[C@@H]3CN[C@H](C(=O)N(C)C)C3)[C@H](C)[C@H]12` [Meropenem], the growth stood at 0.0418 ± 0.0014.

For `CC1CCc2cc(F)cc3c(=O)c(C(=O)O)cn1c23` (centres undefined) [Flumequine], the growth amounted to 0.04537 ± 0.00031.

Compound `O=C1CC2(CCCC2)CC(=O)N1CCCCN1CCN(c2ncccn2)CC1` [Buspirone hydrochloride] gave a growth of 0.274 ± 0.0095.

For `CC[C@]12CCCN3CCc4c(n(c5ccccc45)[C@@](O)(C(=O)OC)C1)[C@@H]32` [Vincamine], the growth came to 0.276 ± 0.0046.

`N#CC(c1ccc(Cl)cc1)c1c(Cl)cc(-n2ncc(=O)[nH]c2=O)cc1Cl` (centres undefined) [Diclazuril] gave a growth of 0.0423 ± 0.004.

As to `CCOC(=O)[C@H](CCc1ccccc1)N[C@H]1CCc2ccccc2N(CC(=O)O)C1=O` [Benazepril HCl], the growth was determined as 0.044 ± 0.0065.

In turn, `C[C@H](CCC(=O)O)[C@H]1CC[C@H]2[C@@H]3[C@H](O)C[C@@H]4C[C@H](O)CC[C@]4(C)[C@H]3CC[C@]12C` [Chenodiol] registered a growth of 0.263 ± 0.0097.

`CC(=O)CC(c1ccccc1)c1c(O)c2ccccc2oc1=O` (centres undefined) [Warfarin] registered a growth of 0.273 ± 0.007.

For `O=C1CN(/N=C/c2ccc(-c3ccc([N+](=O)[O-])cc3)o2)C(=O)N1` [Dantrolene sodium salt], the growth was 0.263 ± 0.0054.

In turn, `Nc1nc2c(ncn2COC(CO)CO)c(=O)[nH]1` [Ganciclovir] showed a growth of 0.283 ± 0.0092.

`Cc1ccc(C(=O)c2cc(O)c(O)c([N+](=O)[O-])c2)cc1` [Tolcapone] had a growth of 0.0471 ± 0.0057.

Consider `Fc1ccc([C@@H]2CCNC[C@H]2COc2ccc3c(c2)OCO3)cc1` [Paroxetine Hydrochloride], for which the growth was found to be 0.172 ± 0.01.

`COc1ccc(CN2CCN(C(c3ccc(F)cc3)c3ccc(F)cc3)CC2)c(OC)c1OC` [Lomerizine hydrochloride] had a growth of 0.126 ± 0.0034.

For the compound `C[C@@H]1C[C@H]2[C@@H]3CCC4=CC(=O)C=C[C@]4(C)[C@@]3(Cl)[C@@H](O)C[C@]2(C)[C@@]1(OC(=O)c1ccco1)C(=O)CCl` [Mometasone furoate], the growth stood at 0.259 ± 0.031.

Turning to `Cc1cccc(Nc2ccncc2S(=O)(=O)NC(=O)NC(C)C)c1` [Torsemide], the growth was determined as 0.29 ± 0.012.

`COc1nc(C)nc(Cl)c1NC1=NCCN1` [Moxonidine] displayed a growth of 0.298 ± 0.014.

For the compound `NC(=O)c1cccnc1` [Nicotinamide], the growth is 0.335 ± 0.0062.

With `NCCCC(O)(P(=O)(O)O)P(=O)(O)O` [Alendronate sodium], the growth amounted to 0.305 ± 0.013.

For the compound `NNC(=O)c1ccncc1` [Isoniazid], the growth amounted to 0.288 ± 0.006.

Consider `CC(C)OC(=O)C(C)(C)Oc1ccc(C(=O)c2ccc(Cl)cc2)cc1` [Fenofibrate], for which the growth was 0.235 ± 0.015.

`CCC[C@@H]1C[C@@H](C(=O)N[C@@H]([C@H]2O[C@H](SC)[C@H](O)[C@@H](O)[C@H]2O)[C@@H](C)O)N(C)C1` [Lincomycin hydrochloride] gave a growth of 0.122 ± 0.011.

For `CS(=O)(=O)OCCCCOS(C)(=O)=O` [Busulfan], the growth is 0.287 ± 0.025.

In turn, `CC[C@H]1OC(=O)C[C@@H](O)[C@H](C)[C@@H](O[C@@H]2O[C@H](C)[C@@H](O[C@H]3C[C@@](C)(O)[C@@H](O)[C@H](C)O3)[C@H](N(C)C)[C@H]2O)[C@@H](CC=O)C[C@@H](C)C(=O)/C=C/C(C)=C/[C@@H]1CO[C@@H]1O[C@H](C)[C@@H](O)[C@@H](OC)[C@H]1OC` [Tylosin] showed a growth of 0.0588 ± 0.0023.
